Positions count from the first letter of the chain named.

Consider 12 sequences from PMC5700166.

Holding throughout (assay): protein-binding microarray (PBM); PBM: ~300 nM protein, 6 mM HEPES pH 7.8, 80 mM KCl, 0.5 mM EDTA, 0.5 mM EGTA, 6% glycerol, 35 ng/ul poly-dIdC, 1% milk, 1 h, room temperature; Ap Aiptasia and Nv Nematostella (sea anemones) / Co Capsaspora / Aq Amphimedon (sponge) / Dm Drosophila / Hu human; RHD is the Rel homology domain; high values mean tight binding
What all share (conditions): dsDNA, one strand shown

Test [1] has as its target T1, GST-Ap-NF-kB RHD (Exaiptasia pallida (Aiptasia), UniProt A0A913YAJ5 2-422).
T1 sequence: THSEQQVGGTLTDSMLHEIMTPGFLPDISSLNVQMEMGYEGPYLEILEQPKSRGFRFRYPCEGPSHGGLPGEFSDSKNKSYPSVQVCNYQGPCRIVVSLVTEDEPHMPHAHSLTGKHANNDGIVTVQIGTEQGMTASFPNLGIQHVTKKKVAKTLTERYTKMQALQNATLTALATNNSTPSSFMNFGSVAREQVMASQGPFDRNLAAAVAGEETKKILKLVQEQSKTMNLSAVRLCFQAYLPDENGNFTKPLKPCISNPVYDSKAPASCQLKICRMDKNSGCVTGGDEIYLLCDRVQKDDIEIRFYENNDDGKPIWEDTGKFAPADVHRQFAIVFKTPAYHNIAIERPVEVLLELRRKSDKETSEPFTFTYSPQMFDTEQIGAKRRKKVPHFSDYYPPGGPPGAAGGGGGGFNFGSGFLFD

The target in test [2] is T2, GST-Nv-NF-kB (Cys allele) (Nematostella vectensis, UniProt E5G601 2-411).
T2 sequence: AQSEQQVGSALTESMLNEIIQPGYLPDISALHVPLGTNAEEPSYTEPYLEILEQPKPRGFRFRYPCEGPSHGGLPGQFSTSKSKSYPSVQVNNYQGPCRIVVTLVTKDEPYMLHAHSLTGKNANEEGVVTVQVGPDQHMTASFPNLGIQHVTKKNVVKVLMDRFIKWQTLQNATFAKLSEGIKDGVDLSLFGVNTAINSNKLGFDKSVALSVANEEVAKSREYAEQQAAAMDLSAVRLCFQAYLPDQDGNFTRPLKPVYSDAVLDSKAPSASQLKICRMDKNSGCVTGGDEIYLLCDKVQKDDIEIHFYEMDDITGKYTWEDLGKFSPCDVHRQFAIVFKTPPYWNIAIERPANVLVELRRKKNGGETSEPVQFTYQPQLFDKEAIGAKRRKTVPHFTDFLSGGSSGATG

Test [3] addresses T3, GST-Nv-NF-kB (Ser allele) (Nematostella vectensis, UniProt A7UNT2 2-411).
T3 sequence: T2 sequence with Q21R, C66S, S207N, E215Q, V217A, E225K, A268E, D399E

The target of test [4] is T4, GST-Co-NF-kB (Capsaspora owczarzaki, UniProt F1ARL5 200-546).
T4 sequence: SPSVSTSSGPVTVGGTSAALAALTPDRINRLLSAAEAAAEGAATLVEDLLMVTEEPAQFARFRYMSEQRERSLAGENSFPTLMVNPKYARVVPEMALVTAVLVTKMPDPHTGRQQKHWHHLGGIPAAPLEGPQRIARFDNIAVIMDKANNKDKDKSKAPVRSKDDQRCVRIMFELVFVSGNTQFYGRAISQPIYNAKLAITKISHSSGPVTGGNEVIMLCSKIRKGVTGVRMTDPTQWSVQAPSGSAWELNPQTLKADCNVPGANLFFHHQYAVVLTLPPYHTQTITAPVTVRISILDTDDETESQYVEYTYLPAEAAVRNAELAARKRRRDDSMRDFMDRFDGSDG

Test [5] deals with T5, GST-Dm-Relish (Drosophila melanogaster, UniProt Q94527 99-473).
T5 sequence: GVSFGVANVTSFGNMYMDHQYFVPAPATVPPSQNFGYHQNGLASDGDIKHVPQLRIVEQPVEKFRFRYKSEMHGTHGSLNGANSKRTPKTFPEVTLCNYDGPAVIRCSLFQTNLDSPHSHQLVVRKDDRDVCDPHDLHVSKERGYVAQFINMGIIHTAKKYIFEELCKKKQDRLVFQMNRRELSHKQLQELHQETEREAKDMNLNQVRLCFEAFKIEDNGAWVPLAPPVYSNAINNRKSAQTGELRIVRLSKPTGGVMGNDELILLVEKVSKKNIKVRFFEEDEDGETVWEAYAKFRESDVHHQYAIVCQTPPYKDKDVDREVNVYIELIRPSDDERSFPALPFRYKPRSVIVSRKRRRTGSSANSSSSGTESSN

Test [6] addresses T6, GST-Aq-NF-kB (Amphimedon queenslandica, UniProt A9Y5G7 2-389).
T6 sequence: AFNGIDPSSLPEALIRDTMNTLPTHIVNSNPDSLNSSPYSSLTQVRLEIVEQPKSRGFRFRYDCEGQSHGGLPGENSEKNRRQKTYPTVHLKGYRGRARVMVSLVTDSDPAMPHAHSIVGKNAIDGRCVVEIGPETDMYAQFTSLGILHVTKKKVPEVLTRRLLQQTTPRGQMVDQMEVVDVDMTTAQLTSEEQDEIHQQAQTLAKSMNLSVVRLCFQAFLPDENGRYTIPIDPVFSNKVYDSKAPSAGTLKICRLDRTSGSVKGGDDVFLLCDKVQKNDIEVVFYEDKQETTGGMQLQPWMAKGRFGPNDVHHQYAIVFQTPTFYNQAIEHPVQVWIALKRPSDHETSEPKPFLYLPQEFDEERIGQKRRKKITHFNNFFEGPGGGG

Test [7] deals with GST-Hu-p50 (Homo sapiens, UniProt P19838 7-356).
Chain of GST-Hu-p50 (P19838 7-356): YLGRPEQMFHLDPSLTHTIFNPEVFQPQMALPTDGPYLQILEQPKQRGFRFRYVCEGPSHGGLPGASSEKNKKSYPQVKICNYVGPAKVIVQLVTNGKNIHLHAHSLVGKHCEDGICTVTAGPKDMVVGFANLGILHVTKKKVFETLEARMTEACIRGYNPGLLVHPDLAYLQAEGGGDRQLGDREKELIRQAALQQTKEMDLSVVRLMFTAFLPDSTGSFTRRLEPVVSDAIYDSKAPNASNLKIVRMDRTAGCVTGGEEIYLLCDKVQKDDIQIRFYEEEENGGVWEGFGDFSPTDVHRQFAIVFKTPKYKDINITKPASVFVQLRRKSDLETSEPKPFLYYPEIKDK

“CCGATTAACATCAGGGGTAAATATGATGTTAATCGGGTCTTGATTCGCTTGACGCTGCTG”: the binding signal in test [1] was 2.7 z-score; in test [2] it was 3.39 z-score; in test [3], 3.87 z-score; in test [4] it was 7.48 z-score; in test [5] it was 1.66 z-score; in test [6], 3.06 z-score. The binding signal in test [7] came out at 3.84 z-score.

Regarding “CCGATTAACATCAAAATTTCCCTTGATGTTAATCGGGTCTTGATTCGCTTGACGCTGCTG”, the binding signal amounted to 5.11 z-score in test [1]; 8.26 z-score in test [2]; 7.99 z-score in test [3]; 5.01 z-score in test [4]; 4.81 z-score in test [5]; 7.6 z-score in test [6]. This sequence showed a binding signal in test [7] of 5.41 z-score.

Turning to “CCGATTAACATCACGAAATCCCCTGATGTTAATCGGGTCTTGATTCGCTTGACGCTGCTG”, the binding signal in test [1] is 8.93 z-score; in test [2], 9.59 z-score; in test [3] it was 11.6 z-score; in test [4], 4 z-score; in test [5] it was 8.34 z-score; in test [6], 6.39 z-score. In test [7], the binding signal came to 7.74 z-score.

Consider “CCGATTAACATCAGGGGACGTACTGATGTTAATCGGGTCTTGATTCGCTTGACGCTGCTG”, for which the binding signal in test [1] worked out at 4.18 z-score; in test [2], 3.48 z-score; in test [3], 3.58 z-score; in test [4], 2.33 z-score; in test [5] it was 6.95 z-score; in test [6], 4.39 z-score. Moreover, the binding signal in test [7] was 3.75 z-score.

Regarding “CCGATTAACATCAAAATTGCCCCTGATGTTAATCGGGTCTTGATTCGCTTGACGCTGCTG”, the binding signal in test [1] stood at 3.3 z-score; in test [2], 4.73 z-score; in test [3], 5.76 z-score; in test [4] it was 3.12 z-score; in test [5] it was 2.43 z-score; in test [6], 4.55 z-score. In addition, in test [7], the binding signal turned out to be 5.1 z-score.

Consider “CCGATTAACATCAGGACATTCCCTGATGTTAATCGGGTCTTGATTCGCTTGACGCTGCTG”, for which the binding signal in test [1] amounted to 2.97 z-score; in test [2] it was 4.82 z-score; in test [3], 2.96 z-score; in test [4] it was 1.36 z-score; in test [5] it was 3.89 z-score; in test [6] it was 6.9 z-score. In addition, the binding signal in test [7] worked out at 3.21 z-score.

Consider “CCGATTAACATCACGGATTCCCCTGATGTTAATCGGGTCTTGATTCGCTTGACGCTGCTG”, for which the binding signal was 8.74 z-score in test [1]; 9.07 z-score in test [2]; 9.24 z-score in test [3]; 6.61 z-score in test [4]; 8.89 z-score in test [5]; 6.68 z-score in test [6]. In test [7], this sequence had a binding signal of 6.26 z-score.

For “CCGATTAACATCAGGGGATCACCTGATGTTAATCGGGTCTTGATTCGCTTGACGCTGCTG”, the binding signal in test [1] was 7.26 z-score; in test [2] it was 5.39 z-score; in test [3] it was 6.05 z-score; in test [4] it was 2.95 z-score; in test [5], 9.04 z-score; in test [6] it was 6.68 z-score. In test [7], the binding signal came out at 4.71 z-score.

With “CCGATTAACATCAATTCCCCTGATGATGTTAATCGGGTCTTGATTCGCTTGACGCTGCTG”, the binding signal in test [1] is 6.84 z-score; in test [2], 7.45 z-score; in test [3], 9.02 z-score; in test [4], 5.73 z-score; in test [5] it was 3.81 z-score; in test [6] it was 4.89 z-score. The binding signal in test [7] came out at 5.75 z-score.

Take “CCGATTAACATCAAAGCTTTCCCTGATGTTAATCGGGTCTTGATTCGCTTGACGCTGCTG”: the binding signal came to 2.54 z-score in test [1]; 4.28 z-score in test [2]; 4.2 z-score in test [3]; 3.59 z-score in test [4]; 1.47 z-score in test [5]; 4.07 z-score in test [6]. Besides, in test [7], the binding signal is 3.46 z-score.

Take “CCGATTAACATCACAAAAAACCCTGATGTTAATCGGGTCTTGATTCGCTTGACGCTGCTG”: the binding signal in test [1] came to 3.76 z-score; in test [2] it was 4.37 z-score; in test [3], 4.38 z-score; in test [4], 1.78 z-score; in test [5], 5.51 z-score; in test [6], 5.58 z-score. The sequence also came in with a binding signal in test [7] of 4.61 z-score.

As to “CCGATTAACATCAGGGAAGTTTATGATGTTAATCGGGTCTTGATTCGCTTGACGCTGCTG”, the binding signal in test [1] was 4.29 z-score; in test [2] it was 4.93 z-score; in test [3], 4.78 z-score; in test [4], 2.58 z-score; in test [5], 3.35 z-score; in test [6] it was 5.26 z-score. Also, the binding signal in test [7] was 3.73 z-score.
